Results filed as inconclusive are left out. Calls of active or inactive are those of the source. The call rests on the fitted dose curve; in most records, active means well fitted curve in the direction sought with a large enough effect; inconclusive means small, poorly fitted or top-dose-only effect, or another doubt; inactive means no such curve, though single readings can be large; an effect the other way counts as inactive or inconclusive.
What was measured:
[1] = system: Zika virus NS2B-NS3 protease (linked construct); assay: Primary screen NINDS Rhodamine qHTS for Zika virus inhibitors (AID 1347160); further: nearly all actives have a fitted effect of over 55% in size; further: potency means the concentration at half of the fitted maximal effect
Summary of the method: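 Enzyme (25 nM, linked NS2B-NS3) was preincubated 15 min with compound in 10 mM Tris-HCl pH 8.0, 0.01% Tween 20. Rhodamine110 substrate (1.5 microM) was then added and fluorescence read at start and after 15 min.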

[2] = OV-KATE Cancer Cell Toxicity qHTS against the NCATS CANVASS Library (AID 1347345)
Summary of the method: (§1)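 Toxicity is measured over 72 h of compound exposure at 37 degrees C under 5% CO2. Each well holds 1000 cells, pre-incubated for 4 hours before dosing across an 11-point range. CellTiter-Glo luminescence gives viability.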

[3] = HPAF-II Cancer Cell Toxicity qHTS against the NCATS CANVASS Library (AID 1347346); further: series mostly up to about 38 µM; nearly all actives have a fitted effect of over 55% in size
Summary of the method: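 Using 1000 HPAF-II cells per well, we titrated compounds over 11 concentrations for 72 h at 37 degrees C/5% CO2, with bortezomib as control. Cell survival was quantified by CellTiter-Glo luminescence.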

[4] = UWB1.289 Cancer Cell Toxicity qHTS against the NCATS CANVASS Library (AID 1347347); further: nearly all actives have a fitted effect of over 60% in size
Summary of the method: as §1

[5] = Panc-1005 Cancer Cell Toxicity qHTS against the NCATS CANVASS Library (AID 1347349); further: series mostly up to about 38 µM; nearly all actives have a fitted effect of over 60% in size
Summary of the method: as §1

[6] = SW1088 Cancer Cell Toxicity qHTS against the NCATS CANVASS Library (AID 1347350); further: nearly all actives have a fitted effect of over 75% in size
Summary of the method: as §1

[7] = COV-362 Cancer Cell Toxicity qHTS against the NCATS CANVASS Library (AID 1347352); further: series mostly up to about 38 µM
Summary of the method: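 Using an ATP-based luminescent reagent after three days of treatment, toxicity is scored across an eleven-concentration range in wells holding 1000 cells each.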

[8] = HEK293 18hr Apoptosis Induction qHTS against the NCATS CANVASS Library (AID 1347357)
Summary of the method: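 HEK293 cells (500 per well, DMEM with 10% FBS) were treated with natural products, incubated 18 hours at 37 degrees C, then caspase-3/7 activity was read by Caspase-Glo luminescence after 15 min at room temperature.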

[9] = HEK293 24hr Apoptosis Induction qHTS against the NCATS CANVASS Library (AID 1347359)
Summary of the method: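 Caspase-3/7 activation measured as luminescence from the DEVD-based Caspase-Glo reagent, 15 min at room temperature, following 24-hour compound treatment of HEK293 cells.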

[10] = HEK293 12hr Apoptosis Induction qHTS against the NCATS CANVASS Library (AID 1347361)
Summary of the method: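 Read-out: Caspase-Glo 3/7 luminescence (DEVD substrate), 15 min RT. Preceded by 12 h compound exposure of HEK293, 500 cells/well, 11-pt qHTS titration; doxorubicin titration as control.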

[11] = KB-3-1 Cancer Cell Toxicity qHTS against the NCATS CANVASS Library (AID 1347366); further: series mostly up to about 46 µM; nearly all actives have a fitted effect of over 75% in size
Summary of the method: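 KB-3-1 cells (500 cells/well) in DMEM + 10% FBS were treated with compounds for 72 hr at 37C, 5% CO2. Viability was read as CellTiter-Glo luminescence after 10 minutes at room temperature.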

[12] = MCF7 Cancer Cell Toxicity qHTS against the NCATS CANVASS Library (AID 1347369)
Summary of the method: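 MCF7, 500 cells/well; cpds 11-pt qHTS; 72 hr, 37C/5% CO2; CellTiterGlo ATP luminescence.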

[13] = qHTS for ATAD5 Antagonist screened against the NCATS CANVASS Library (AID 1347370); further: nearly all actives have a fitted effect of over 65% in size; further: potency means the concentration at half of the fitted maximal effect
Summary of the method: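 HEK293T-ATAD5 luc reporter, 2000 cells/well; 5hr attach; cpd + 10 uM 5-FUrd; 16hr 37C, 5% CO2. Readouts: CellTiter-Fluor fluorescence (1hr), then Amplite luciferase luminescence (30min RT).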

[14] = J3T Cancer Cell Toxicity qHTS against the NCATS CANVASS Library (AID 1347371)
Summary of the method: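 ATP-based cytotoxicity in canine J3T cells: 72 hr exposure at 37C, 11-point titration, CellTiterGlo luminescent detection.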

[15] = molecular target: Nuclear receptor subfamily 1 group I member 3 (Homo sapiens) (UniProt Q14994); assay: qHTS for Constitutive Androstane Receptor (CAR) Agonist screened against the NCATS CANVASS Library (AID 1347373);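 further: every well also contained 1.5 µM PK11195 alongside the test compound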
Summary of the method: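 In an 11-point concentration series, compounds were incubated 24hr with HepG2 cells carrying hCAR and a CYP2B6-2.2kb reporter, with PK11195 at 1.5uM final. A CellTiter-Fluor viability read preceded the ONE-Glo luminescence read.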

[16] = 10-beta competent E. coli microbial cell viability qHTS against the NCATS CANVASS Library (AID 1347376); further: series mostly up to about 46 µM
Summary of the method: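 Overnight 37C exposure of 10-beta E. coli (0.2 OD) to an 11-point concentration series; ATP-based luminescence after 20 min room-temperature reagent incubation; daunomycin as control.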

[17] = qHTS for Inflammasome Signaling Inhibitors: IL-1-beta AlphaLISA screen against the NCATS CANVASS Library (AID 1347379);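 further: human THP-1 cells primed with LPS then triggered with ATP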
Summary of the method: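 THP-1, 1 hr compound pre-incubation, then LPS 250 ng/mL + ATP 1.25 mM (final); 16 hr total with compound; IL-1B AlphaLISA, ex 680/em 615 nm; 11-point qHTS, up to 57.5 uM final.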

[18] = Inflammasome Signaling qHTS Counterscreen: IL-1-beta AlphaLISA counterscreen against the NCATS CANVASS Library (AID 1347381);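 further: cell-free check with purified IL-1β in medium and no THP-1 cells; series mostly up to about 57 µM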
Summary of the method: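 Here, no cellular stimulation occurs; compounds in an 11-point series meet 4 pg purified IL-1-beta directly. Bead-based AlphaLISA detection follows (1 h acceptor/antibody, then 30 min donor, dark, room temperature), with excitation at 680 nm.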

[19] = Vero-766 cells viability qHTS against the NCATS CANVASS Library: Counterscreen for Zika virus inhibition assay (AID 1347394); further: series mostly up to about 46 µM; nearly all actives have a fitted effect of over 60% in size
Summary of the method: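 Uninfected Vero 766 (African green monkey) cells, 1000/well, attached overnight, then exposed 72 h at 37C to compounds (11-point qHTS). Viability read by CellTiter-Glo luminescence; media-only wells served as 100% inhibition.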

[20] = molecular target: Luciferin 4-monooxygenase (Photinus pyralis) (UniProt P08659); assay: Firefly luciferase counterscreen qHTS: Assay Interference Panel against the NCATS CANVASS Library (AID 1347363); further: series mostly up to about 57 µM
Summary of the method: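 Luminescence inhibition readout: compounds (11-point qHTS) sat 15 min at room temperature with substrate mix (0.013 mM luciferin and ATP), then firefly luciferase was added and signal read 5 min later.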

Measured: Potency

Nuclear receptor subfamily 1 group I member 3 (Homo sapiens), sequence (Q14994 whole entry, looked up): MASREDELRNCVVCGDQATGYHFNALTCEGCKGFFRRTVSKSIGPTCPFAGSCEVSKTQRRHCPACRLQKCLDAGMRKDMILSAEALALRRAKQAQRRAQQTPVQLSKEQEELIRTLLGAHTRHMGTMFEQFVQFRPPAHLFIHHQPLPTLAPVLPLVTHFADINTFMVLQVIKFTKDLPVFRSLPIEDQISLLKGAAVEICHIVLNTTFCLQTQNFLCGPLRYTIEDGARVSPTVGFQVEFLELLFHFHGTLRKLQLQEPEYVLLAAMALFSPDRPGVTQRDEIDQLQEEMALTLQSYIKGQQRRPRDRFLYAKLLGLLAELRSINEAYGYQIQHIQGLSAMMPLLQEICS
Luciferin 4-monooxygenase (Photinus pyralis), sequence (P08659 whole entry, looked up): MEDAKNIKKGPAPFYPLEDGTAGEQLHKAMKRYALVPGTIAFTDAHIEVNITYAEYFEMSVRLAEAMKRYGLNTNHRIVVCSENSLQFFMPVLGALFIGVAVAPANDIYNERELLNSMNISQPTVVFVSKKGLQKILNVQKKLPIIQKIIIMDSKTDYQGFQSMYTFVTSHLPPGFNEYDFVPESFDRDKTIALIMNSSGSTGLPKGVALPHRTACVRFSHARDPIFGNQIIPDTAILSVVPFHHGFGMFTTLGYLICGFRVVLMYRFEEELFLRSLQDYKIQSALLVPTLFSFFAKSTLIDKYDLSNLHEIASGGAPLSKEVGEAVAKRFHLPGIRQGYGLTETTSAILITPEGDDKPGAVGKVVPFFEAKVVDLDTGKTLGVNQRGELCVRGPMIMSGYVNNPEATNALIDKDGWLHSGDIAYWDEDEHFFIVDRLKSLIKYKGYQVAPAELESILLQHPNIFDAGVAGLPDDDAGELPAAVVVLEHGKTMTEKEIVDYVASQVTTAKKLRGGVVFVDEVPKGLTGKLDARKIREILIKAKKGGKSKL

C/C1=C\CC(=O)/C=C/C=C\c2csc(n2)[C@@H](C)NC(=O)C[C@@](S)([C@@H](C)C(=O)O)CC1
active: [1] 7.82 µM
inactive: [2] | [3] | [4] | [5] | [6] | [7] | [8] | [9] | [10] | [11] | [12] | [13] | [14] | [15] | [16] | [17] | [18] | [19]

O=C(O)Cc1c[nH]c2ccccc12
inactive: [1] | [2] | [3] | [4] | [5] | [6] | [7] | [8] | [9] | [10] | [20] | [11] | [12] | [13] | [14] | [15] | [16] | [17] | [18] | [19]

O=c1cc(-c2ccc(O)cc2)oc2c([C@@H]3OC(CO)[C@H](O)[C@@H](O)[C@H]3O)c(O)cc(O)c12 (stereo not given in full)
active: [1] 17.5 µM
inactive: [2] | [3] | [4] | [5] | [6] | [7] | [8] | [9] | [10] | [20] | [11] | [12] | [13] | [14] | [15] | [16] | [17] | [18] | [19]

C/C=C/C[C@@H](C)[C@@H](O)[C@H]1C(=O)N[C@@H](CC)C(=O)N(C)CC(=O)N(C)[C@@H](CC(C)C)C(=O)N[C@@H](C(C)C)C(=O)N(C)[C@@H](CC(C)C)C(=O)N[C@@H](C)C(=O)N[C@H](C)C(=O)N(C)[C@@H](CC(C)C)C(=O)N(C)[C@@H](CC(C)C)C(=O)N(C)[C@H](C(C)C)C(=O)N1C
inactive: [1]

C[C@@H](CCC[C@]1(C)C(=O)C=C[C@]23C[C@H]4C[C@H](O[C@@]4(C)C2)C31)C(=O)N[C@@H](CO)C(=O)O (stereo not given in full)
inactive: [1] | [2] | [3] | [4] | [5] | [6] | [7] | [8] | [9] | [10] | [20] | [11] | [12] | [13] | [14] | [15] | [16] | [17] | [18] | [19]

COc1ccc([C@@H]2c3cc(OC)c(OC)cc3C(=O)C(C)C2C)cc1OC (stereo not given in full)
inactive: [1] | [2] | [3] | [4] | [5] | [6] | [7] | [8] | [9] | [10] | [20] | [11] | [12] | [14] | [15] | [16] | [17] | [18] | [19]
active: [13] 20.9 µM

— PubChem BioAssay (NCATS)
